Molecules are shown by their SMILES. “And” between values parts separate entries of the source, which are not always exact repeats. Identical values can stand only once. This is part of a sample that, as a whole, favours compounds with a hit. Of some 83,000 tested, about 20% had one in any assay.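 Cell lines were cultured in 96-well plates, exposed to a single compound concentration, and assessed for percent growth 48 hours later.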 The source made the active and inactive calls. The calls were made as follows: active = growth percent below 10; inactive = the rest.

In this test the test system is HL-60(TB) leukemia. As to the kind of experiment: NCI-60 one-dose screen, 48 h (100 = growth as untreated, 0 = no growth, -100 = all killed). The following applies: 10 µM unless noted.
As to `CC(=O)Nc1nc(C)c(C(=O)NN)s1`, the growth was 117% (inactive).
On to `O=C(O)c1cn(C2CC2)c2cc(N3CCN(C(=O)c4cc(-c5ccc(Cl)cc5)nc5ccccc45)CC3)c(F)cc2c1=O`, for which the growth is 101% (inactive).
Regarding `CCOC(=O)c1cnc2c(OC)ccc(OC)c2c1Cl`, the growth was 127% (inactive).
Under `CN1CC[C@@H](c2c(O)cc(O)c3c(=O)cc(-c4ccccc4Cl)oc23)[C@@H](O)C1` stands -29.1% (active); under `Cc1cc(N2CCCCC2)nc(N(CCCNc2ccnc3cc(Cl)ccc23)Cc2ccco2)n1`, -43.6% (active); under `Cc1ccc(N)c(S(=O)(=O)O)c1`, 74.5% (inactive).
In the case of `CCCCCCCCCCCCCCCCCCOc1ccccc1CC(=O)OCC[N+]1(C)CCCC1`, the growth is 22.9% (inactive).
Turning to `O=C(CCCCCCN1CC(=O)N2[C@H](c3cc(Br)cs3)c3[nH]c4ccccc4c3C[C@H]2C1=O)NO`, the growth was 4.98% (active).
Under `COc1ccc2c(=O)cc(-c3ccccc3)[nH]c2c1` stands 11.5% (inactive) and -29.9% (active); under `NC(=O)c1c(NC(=O)c2ccc(OCC3CCCO3)cc2)sc2c1CCCC2` (centres undefined), 53.8% (inactive); under `COc1ccc(Sc2ccc3[nH]c(=O)nc(N)c3c2)cc1`, 94.9% (inactive).
On to `CC/C=C\C[C@H]1C/C=C2/C(=O)C=C[C@@H]2C/C=C\CCCC(=O)O1`, for which the growth is -27.2% (active).
Regarding `COc1ccc(Cn2c(NCCN=C(N)N)nc(=O)n(Cc3ccc(F)cc3)c2=O)cc1`, the growth is 94.1% (inactive) and 96.9% (inactive).
For the compound `CCN(CC)CCOc1ccc(/C(=C(/C)c2ccccc2)c2ccc(OC(C)=O)cc2)cc1`, the growth was 117% (inactive).
